This passage reports inhibition results from ChEMBL document CHEMBL1961873, “Compounds: GSK PKIS; Assays: Nanosyn kinase panel” (2012).

The target of experiment [1] is T1, Ephrin type-B receptor 2 (Homo sapiens) (UniProt P29323).
T1 sequence (whole entry): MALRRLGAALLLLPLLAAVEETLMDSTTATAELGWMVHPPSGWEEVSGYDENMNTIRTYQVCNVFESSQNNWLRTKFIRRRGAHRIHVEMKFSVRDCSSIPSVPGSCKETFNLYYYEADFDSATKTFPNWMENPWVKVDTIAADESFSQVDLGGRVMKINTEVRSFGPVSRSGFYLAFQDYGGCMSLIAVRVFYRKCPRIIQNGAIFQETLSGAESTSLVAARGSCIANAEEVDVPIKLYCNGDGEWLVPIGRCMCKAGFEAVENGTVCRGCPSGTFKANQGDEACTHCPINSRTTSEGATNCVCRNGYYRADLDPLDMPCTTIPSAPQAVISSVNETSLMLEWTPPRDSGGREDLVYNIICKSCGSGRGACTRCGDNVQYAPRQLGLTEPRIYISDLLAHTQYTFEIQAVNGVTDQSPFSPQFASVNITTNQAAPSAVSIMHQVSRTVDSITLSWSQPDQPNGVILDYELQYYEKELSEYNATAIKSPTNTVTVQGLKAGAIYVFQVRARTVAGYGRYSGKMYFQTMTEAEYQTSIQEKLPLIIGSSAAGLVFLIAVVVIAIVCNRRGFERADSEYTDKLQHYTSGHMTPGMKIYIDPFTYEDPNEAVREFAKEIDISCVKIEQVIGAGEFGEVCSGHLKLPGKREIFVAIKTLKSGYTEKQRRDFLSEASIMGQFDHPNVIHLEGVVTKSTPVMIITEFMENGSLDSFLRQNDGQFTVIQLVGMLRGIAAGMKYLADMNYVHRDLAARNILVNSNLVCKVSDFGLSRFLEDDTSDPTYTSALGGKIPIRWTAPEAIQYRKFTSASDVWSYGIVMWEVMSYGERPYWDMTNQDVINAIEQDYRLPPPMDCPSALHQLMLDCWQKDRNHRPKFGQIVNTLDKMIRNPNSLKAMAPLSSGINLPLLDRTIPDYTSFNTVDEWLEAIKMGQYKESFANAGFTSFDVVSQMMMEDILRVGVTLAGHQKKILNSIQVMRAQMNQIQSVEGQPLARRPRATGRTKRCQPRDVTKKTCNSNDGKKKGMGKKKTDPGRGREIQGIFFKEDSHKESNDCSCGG
Particulars: at 1 µM.

Experiment [2] has as its target T2, Ephrin type-B receptor 3 (Homo sapiens) (UniProt P54753).
T2 sequence (whole entry): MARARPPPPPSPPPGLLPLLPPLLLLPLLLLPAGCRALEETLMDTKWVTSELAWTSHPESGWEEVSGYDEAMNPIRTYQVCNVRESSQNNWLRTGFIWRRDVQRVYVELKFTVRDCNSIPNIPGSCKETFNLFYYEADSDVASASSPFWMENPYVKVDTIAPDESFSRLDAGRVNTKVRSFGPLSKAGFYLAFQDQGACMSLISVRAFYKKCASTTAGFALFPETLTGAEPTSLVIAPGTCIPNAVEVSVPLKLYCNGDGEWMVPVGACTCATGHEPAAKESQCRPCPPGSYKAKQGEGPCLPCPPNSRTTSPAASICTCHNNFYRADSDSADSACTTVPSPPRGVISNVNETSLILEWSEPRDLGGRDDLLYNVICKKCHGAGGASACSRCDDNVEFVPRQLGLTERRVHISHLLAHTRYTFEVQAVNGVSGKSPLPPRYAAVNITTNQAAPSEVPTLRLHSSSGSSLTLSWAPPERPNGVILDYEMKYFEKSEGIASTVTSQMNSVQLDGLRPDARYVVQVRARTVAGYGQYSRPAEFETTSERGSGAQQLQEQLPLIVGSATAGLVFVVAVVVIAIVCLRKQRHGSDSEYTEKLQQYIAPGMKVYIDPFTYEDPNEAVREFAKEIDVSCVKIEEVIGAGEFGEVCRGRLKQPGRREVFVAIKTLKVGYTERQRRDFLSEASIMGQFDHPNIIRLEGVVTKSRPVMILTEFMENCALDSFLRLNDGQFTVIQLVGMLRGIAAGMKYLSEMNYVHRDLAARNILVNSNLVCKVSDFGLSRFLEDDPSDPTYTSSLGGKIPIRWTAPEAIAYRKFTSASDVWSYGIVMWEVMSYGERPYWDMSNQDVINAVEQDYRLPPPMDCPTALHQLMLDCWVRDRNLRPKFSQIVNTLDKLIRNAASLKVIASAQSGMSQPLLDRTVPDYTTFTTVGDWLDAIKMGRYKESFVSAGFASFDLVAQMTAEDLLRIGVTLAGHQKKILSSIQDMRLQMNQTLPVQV
Particulars: at 0.1 µM.

In experiment [3] the target is T2, Ephrin type-B receptor 3 (Homo sapiens). Particulars: at 1 µM.
The target of experiment [4] is T3, Ephrin type-B receptor 4 (Homo sapiens) (UniProt P54760).
T3 sequence (whole entry): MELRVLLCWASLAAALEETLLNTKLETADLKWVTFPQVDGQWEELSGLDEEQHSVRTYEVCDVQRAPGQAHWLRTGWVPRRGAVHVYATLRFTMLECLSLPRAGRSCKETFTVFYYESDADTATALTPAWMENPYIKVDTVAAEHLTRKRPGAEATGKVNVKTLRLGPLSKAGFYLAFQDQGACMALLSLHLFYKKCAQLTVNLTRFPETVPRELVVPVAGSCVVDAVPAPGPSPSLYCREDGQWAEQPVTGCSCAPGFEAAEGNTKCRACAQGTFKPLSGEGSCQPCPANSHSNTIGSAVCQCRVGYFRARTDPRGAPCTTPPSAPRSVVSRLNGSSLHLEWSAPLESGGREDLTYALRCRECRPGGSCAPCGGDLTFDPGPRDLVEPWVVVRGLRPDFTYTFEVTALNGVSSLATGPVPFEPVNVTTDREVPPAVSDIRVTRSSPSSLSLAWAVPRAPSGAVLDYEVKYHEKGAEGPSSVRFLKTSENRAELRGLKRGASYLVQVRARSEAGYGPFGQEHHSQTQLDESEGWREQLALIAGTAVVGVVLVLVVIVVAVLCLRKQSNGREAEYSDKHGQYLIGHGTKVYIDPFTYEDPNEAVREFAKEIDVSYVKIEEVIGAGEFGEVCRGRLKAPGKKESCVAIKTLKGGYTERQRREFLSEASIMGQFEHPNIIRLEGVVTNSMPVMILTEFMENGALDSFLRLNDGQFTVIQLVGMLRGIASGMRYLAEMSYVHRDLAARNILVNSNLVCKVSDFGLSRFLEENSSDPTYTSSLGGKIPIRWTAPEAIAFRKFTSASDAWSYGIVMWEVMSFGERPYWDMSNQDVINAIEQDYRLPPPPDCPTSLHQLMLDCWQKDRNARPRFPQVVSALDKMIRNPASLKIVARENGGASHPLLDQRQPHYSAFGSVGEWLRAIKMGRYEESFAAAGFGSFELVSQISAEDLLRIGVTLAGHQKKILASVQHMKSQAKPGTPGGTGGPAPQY
Particulars: at 0.1 µM.

Experiment [5] deals with T3, Ephrin type-B receptor 4 (Homo sapiens). Particulars: at 1 µM.
The target of experiment [6] is Receptor tyrosine-protein kinase erbB-2 (Homo sapiens) (UniProt P04626). Particulars: at 0.1 µM.
Receptor tyrosine-protein kinase erbB-2 (Homo sapiens), sequence (P04626 whole entry): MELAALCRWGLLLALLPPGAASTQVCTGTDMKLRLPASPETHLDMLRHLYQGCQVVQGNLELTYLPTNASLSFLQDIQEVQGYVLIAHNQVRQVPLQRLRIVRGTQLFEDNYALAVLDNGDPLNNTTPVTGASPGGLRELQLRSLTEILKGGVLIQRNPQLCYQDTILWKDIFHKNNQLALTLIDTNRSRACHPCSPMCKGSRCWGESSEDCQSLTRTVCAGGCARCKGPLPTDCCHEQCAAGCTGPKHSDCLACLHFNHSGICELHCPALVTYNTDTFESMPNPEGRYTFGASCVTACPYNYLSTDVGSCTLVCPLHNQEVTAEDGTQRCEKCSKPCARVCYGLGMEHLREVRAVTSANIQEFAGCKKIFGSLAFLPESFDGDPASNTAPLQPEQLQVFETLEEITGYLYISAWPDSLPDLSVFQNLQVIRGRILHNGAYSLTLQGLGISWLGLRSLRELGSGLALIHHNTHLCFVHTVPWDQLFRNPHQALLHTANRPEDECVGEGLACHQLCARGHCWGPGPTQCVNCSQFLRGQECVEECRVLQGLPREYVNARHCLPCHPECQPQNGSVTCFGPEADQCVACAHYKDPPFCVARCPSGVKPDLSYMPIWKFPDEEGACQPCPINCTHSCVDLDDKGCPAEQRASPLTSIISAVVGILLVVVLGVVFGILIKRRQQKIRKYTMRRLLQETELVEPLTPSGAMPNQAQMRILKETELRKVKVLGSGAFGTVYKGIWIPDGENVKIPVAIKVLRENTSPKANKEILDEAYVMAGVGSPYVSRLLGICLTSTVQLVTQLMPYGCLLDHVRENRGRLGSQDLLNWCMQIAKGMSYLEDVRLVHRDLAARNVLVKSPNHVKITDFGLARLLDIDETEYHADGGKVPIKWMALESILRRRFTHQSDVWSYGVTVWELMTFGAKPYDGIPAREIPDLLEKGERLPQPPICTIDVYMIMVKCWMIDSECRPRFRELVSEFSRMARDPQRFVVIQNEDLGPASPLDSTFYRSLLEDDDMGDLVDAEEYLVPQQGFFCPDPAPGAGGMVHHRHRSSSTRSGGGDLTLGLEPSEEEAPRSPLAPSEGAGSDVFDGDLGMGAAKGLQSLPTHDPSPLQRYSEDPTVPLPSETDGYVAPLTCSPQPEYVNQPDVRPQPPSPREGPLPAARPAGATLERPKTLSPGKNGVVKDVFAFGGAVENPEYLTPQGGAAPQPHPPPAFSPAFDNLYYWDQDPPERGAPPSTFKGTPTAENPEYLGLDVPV
Experiment [7] shares this target. Particulars: at 1 µM.
Experiment [8] addresses Receptor tyrosine-protein kinase erbB-4 (Homo sapiens) (UniProt Q15303). Particulars: at 0.1 µM.
Experiment [9] has the same target. Particulars: at 1 µM.
Experiment [10] deals with Tyrosine-protein kinase Fer (Homo sapiens) (UniProt P16591). Particulars: at 0.1 µM.
Tyrosine-protein kinase Fer (Homo sapiens), sequence (P16591 whole entry, looked up): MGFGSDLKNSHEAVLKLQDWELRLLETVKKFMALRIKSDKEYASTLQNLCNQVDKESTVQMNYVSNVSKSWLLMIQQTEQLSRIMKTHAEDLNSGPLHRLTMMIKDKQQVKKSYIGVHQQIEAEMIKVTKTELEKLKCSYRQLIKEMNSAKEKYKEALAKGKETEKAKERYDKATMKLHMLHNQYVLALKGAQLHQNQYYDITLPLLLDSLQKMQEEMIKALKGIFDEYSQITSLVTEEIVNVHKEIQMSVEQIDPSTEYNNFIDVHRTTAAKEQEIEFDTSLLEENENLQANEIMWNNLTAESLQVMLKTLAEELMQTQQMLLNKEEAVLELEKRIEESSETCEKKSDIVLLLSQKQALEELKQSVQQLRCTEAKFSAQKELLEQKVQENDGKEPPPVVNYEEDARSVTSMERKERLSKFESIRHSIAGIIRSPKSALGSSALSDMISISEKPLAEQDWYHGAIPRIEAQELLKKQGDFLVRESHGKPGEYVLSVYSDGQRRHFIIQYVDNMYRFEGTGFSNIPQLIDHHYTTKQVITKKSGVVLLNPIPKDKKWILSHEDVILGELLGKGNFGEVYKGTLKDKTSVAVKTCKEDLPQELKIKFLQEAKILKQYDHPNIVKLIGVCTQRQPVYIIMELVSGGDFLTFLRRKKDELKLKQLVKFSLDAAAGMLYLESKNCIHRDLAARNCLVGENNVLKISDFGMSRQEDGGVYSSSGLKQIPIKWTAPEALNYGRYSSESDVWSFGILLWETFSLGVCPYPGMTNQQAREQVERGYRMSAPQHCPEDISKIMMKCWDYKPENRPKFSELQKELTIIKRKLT

Receptor tyrosine-protein kinase erbB-4 (Homo sapiens), sequence (Q15303 whole entry): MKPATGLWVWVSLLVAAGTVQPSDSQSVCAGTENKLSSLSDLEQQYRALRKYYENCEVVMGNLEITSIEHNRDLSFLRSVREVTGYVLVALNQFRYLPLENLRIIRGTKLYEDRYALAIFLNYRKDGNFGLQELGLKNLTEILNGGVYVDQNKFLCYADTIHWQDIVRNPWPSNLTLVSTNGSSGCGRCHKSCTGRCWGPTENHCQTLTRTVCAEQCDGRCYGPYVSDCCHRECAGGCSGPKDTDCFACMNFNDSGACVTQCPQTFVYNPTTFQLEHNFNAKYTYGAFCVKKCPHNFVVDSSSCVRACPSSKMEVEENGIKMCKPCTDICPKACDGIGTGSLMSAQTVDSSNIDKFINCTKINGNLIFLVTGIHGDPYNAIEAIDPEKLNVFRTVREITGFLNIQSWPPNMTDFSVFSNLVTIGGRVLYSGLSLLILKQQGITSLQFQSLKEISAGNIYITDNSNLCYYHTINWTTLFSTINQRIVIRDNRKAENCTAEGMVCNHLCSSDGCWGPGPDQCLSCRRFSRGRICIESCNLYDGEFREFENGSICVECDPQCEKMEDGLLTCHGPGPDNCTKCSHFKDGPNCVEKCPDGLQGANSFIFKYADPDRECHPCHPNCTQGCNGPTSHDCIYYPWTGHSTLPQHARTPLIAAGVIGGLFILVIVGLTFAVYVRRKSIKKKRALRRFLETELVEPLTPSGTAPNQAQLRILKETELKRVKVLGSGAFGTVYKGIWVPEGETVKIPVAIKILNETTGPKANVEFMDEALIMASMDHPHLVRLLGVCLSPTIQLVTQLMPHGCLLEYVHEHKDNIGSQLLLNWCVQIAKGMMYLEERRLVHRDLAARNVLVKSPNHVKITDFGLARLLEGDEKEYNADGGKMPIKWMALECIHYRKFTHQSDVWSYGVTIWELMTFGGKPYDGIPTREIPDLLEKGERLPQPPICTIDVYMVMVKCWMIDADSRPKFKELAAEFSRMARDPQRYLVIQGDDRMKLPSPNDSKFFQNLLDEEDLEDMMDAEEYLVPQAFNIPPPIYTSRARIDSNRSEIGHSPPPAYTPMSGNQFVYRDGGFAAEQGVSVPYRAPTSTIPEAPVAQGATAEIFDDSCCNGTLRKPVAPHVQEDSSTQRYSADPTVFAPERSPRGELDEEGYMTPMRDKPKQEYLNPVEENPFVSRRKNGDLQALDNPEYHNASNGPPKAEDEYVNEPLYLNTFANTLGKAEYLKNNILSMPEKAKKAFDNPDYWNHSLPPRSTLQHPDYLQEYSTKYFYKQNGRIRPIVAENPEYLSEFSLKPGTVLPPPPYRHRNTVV

`COc1cc(Nc2nccc(-c3cnn4ncccc34)n2)cc(OC)c1`: the inhibition in experiment [1] is 40.2%; in experiment [2], 3.58%; in [3], -3.61%; in [4] it was 2.69%; in [5], 25.6%; in [6], 2.17%. For the same molecule, the inhibition in [7] was -0.98%; in experiment [8] it was 5.96%; in experiment [9] it was 8.81%; in experiment [10], 11.1%.
Consider `C[C@@H](Oc1cc(-n2cnc3ccc(OC[C@@H](O)CO)cc32)sc1C(N)=O)c1ccccc1Cl`, for which the inhibition in experiment [1] is -2.42%; in [2], -1.05%; in experiment [3], -0.83%; in experiment [4], -3.41%; in experiment [5], -0.4%; in experiment [6], 0%. In addition, the inhibition was 0.61% in experiment [7], -3.03% in experiment [8], -1.55% in [9] and -1.75% in [10].
As for `Cc1cc(-c2ccccn2)cc(C)c1/C=C/c1cncc(-c2nn[nH]n2)c1`, the inhibition is 12.8% in [1]; 2.22% in experiment [2]; 4.35% in [3]; 1.86% in experiment [4]; 4.98% in experiment [5]; -0.2% in experiment [6]. The inhibition in [7] is 8.13%; in [8], 8.8%; in [9], 21.3%; in [10], -0.04%.
Turning to `Cc1ccc(NC(=O)CC2CC2)cc1-c1ccc(C(=O)NCC2CC2)cc1`, the inhibition in experiment [1] amounted to 11.6%; in experiment [2] it was 4.23%; in experiment [3], 3.77%; in [4] it was 0.66%; in experiment [5], 3.43%; in [6], 0.13%. The inhibition is 3.41% in [7], 6.43% in experiment [8], 8.12% in experiment [9] and 4.27% in experiment [10].
On to `COc1cccc(-n2ncc3c(N/N=C/c4ccc(C)cc4)ncnc32)c1`, for which the inhibition in experiment [1] worked out at 9.45%; in experiment [2] it was 2.7%; in [3], 4.17%; in experiment [4], 3.6%; in [5] it was 3.21%; in experiment [6], 2.26%. Further, the inhibition was determined as 3.43% in experiment [7], 6.09% in experiment [8], 11.9% in experiment [9] and 8.13% in experiment [10].
For `[O-][S+]1CCN(Cc2ccc(-c3ccc4ncnc(Nc5ccc(OCc6ccccc6)c(Cl)c5)c4c3)o2)CC1`, the inhibition is 5.17% in experiment [1]; 0.63% in experiment [2]; 1.88% in experiment [3]; -0.7% in experiment [4]; -0.05% in experiment [5]; 37.5% in [6]. Further, the inhibition is 72.6% in experiment [7], 69.6% in experiment [8], 84.3% in experiment [9] and -2.55% in [10].
On to `OCc1ccc(-c2nc(-c3ccccn3)c(-c3ccc4c(c3)OCO4)[nH]2)cc1`, for which the inhibition came to 11.4% in experiment [1]; 5.72% in experiment [2]; 3.87% in experiment [3]; 4.58% in experiment [4]; 4.09% in experiment [5]; 0.45% in experiment [6]. Moreover, the inhibition in experiment [7] was -3.06%; in experiment [8], 11.6%; in [9] it was 12.7%; in [10], 2.2%.
`CCn1c(-c2nonc2N)nc2c(C#CC(C)(C)O)nc(OCCNC)cc21`: the inhibition is 8.26% in experiment [1]; -3.04% in experiment [2]; 4% in experiment [3]; 2.31% in [4]; 2.13% in [5]; 0.68% in experiment [6]. Also, the inhibition is 3.83% in [7], 4.11% in experiment [8], 7.02% in experiment [9] and -0.15% in experiment [10].
